What all share (test): NCI-60 one-dose screen, 48 h (100 = growth as untreated, 0 = no growth, -100 = all killed)
In experiment [1] the test system is HCT-15 colon. The conditions noted are these: 10 µM.
For experiment [2], the system named is HT29 colon. The conditions noted are these: 10 µM.
Experiment [3] relates to SNB-75 CNS. The conditions noted are these: 10 µM.
The subject of experiment [4] is U251 CNS. The settings on record: 10 µM.
Experiment [5] deals with PC-3 prostate. The conditions noted are these: 10 µM.
The subject of experiment [6] is SK-MEL-5 melanoma. The settings on record: 10 µM.
Experiment [7] relates to UACC-62 melanoma. The settings on record: 10 µM unless noted.
Experiment [8] concerns LOX IMVI melanoma. The conditions noted are these: 10 µM.
In experiment [9] the test system is SK-MEL-28 melanoma. The settings on record: 10 µM.
Experiment [10] relates to SK-MEL-2 melanoma. The settings on record: 10 µM.
Experiment [11] concerns EKVX NSCLC. The conditions noted are these: 10 µM.
Experiment [12] relates to SN12C renal. The conditions noted are these: 10 µM.
Experiment [13] has as its system TK-10 renal. The conditions noted are these: 10 µM unless noted.
In experiment [14] the test system is ACHN renal. The settings on record: 10 µM.
Experiment [15] has as its system CAKI-1 renal. The conditions noted are these: 10 µM.
Experiment [16] has as its system A498 renal. The settings on record: 10 µM.
The subject of experiment [17] is CCRF-CEM leukemia. The settings on record: 10 µM.
Experiment [18] concerns MOLT-4 leukemia. The conditions noted are these: 10 µM.
Experiment [19] concerns UO-31 renal. The conditions noted are these: 10 µM.

The panel holds about 83,000 compounds, 20% with a hit somewhere; the sample as a whole holds those more often.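 Cell lines were cultured in 96-well plates, exposed to a single compound concentration, and assessed for percent growth 48 hours later.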 Unmarked numbers belong to inactive results. The source made the active and inactive calls. The calls were made as follows: active = growth percent below 10; inactive = the rest.

Take `Cc1ccc(C)n1-c1ccsc1C(=O)NNC(=O)CCl`: the growth is 88.8% in [1]; 106% in experiment [2]; 112% in [3]; 95.6% in [4]; 93.4% in experiment [5]; 85.8% in [6]. Further, the growth is 82.7% in [7]; 16.4% in [8]; 111% in experiment [9]; 91.2% in experiment [10]; 81.2% in [11]; 92.2% in experiment [12]. For the same molecule, the growth was 105% in experiment [13]; 98.5% in experiment [14]; 84.8% in experiment [15]; 104% in experiment [16]; 61% in experiment [17]; 92.9% in experiment [18].

As for `COc1ccc(C(=O)C(Br)C(Br)C(=O)O)cc1` (centres undefined), the growth in [1] was 98.1%; in experiment [2] it was 117%; in [3] it was 87.4%; in experiment [4] it was 104%; in experiment [5], 110%; in experiment [6], 101%. Besides, the growth in [7] is 98.4%; in experiment [8] it was 97.7%; in experiment [9] it was 108%; in experiment [10], 94%; in [12], 98.6%; in experiment [19], 102%. Further, the growth in [14] is 101%; in experiment [15] it was 112%; in [16], 101%; in experiment [18] it was 105%.

With `OCCN(CCO)C(=S)S`, the growth is 104% in experiment [1]; 113% in [2]; 129% in [3]; 102% in [4]; 104% in experiment [5]; 94.8% in experiment [6]. The growth was 91.7% in experiment [7]; 107% in experiment [8]; 113% in experiment [9]; 121% in experiment [10]; 96.3% in experiment [11]; 102% in experiment [12]. Moreover, the growth in experiment [13] is 110%; in experiment [14] it was 109%; in [15], 93.1%; in experiment [16], 114%; in experiment [17], 104%; in experiment [18], 121%.

On to `CC(=O)Cc1cc(-c2cc(CC(C)=O)[nH]n2)n[nH]1`, for which the growth in experiment [1] was 99.4%; in experiment [2], 102%; in experiment [3], 87.1%; in [4] it was 97.7%; in experiment [5], 96.7%; in experiment [6] it was 99.6%. The growth was 90.3% in experiment [7]; 96.3% in experiment [8]; 107% in experiment [9]; 111% in experiment [10]; 89.8% in experiment [11]; 94.2% in [12]. The growth in experiment [13] is 92.4%; in [14] it was 95.1%; in experiment [15], 87.7%; in experiment [16], 99.3%; in experiment [17], 101%; in experiment [18], 114%.

`CNC(=S)NC(C)(C)C`: the growth in [1] was 106%; in experiment [2], 101%; in experiment [3], 146%; in experiment [4], 97%; in experiment [5], 89.9%; in [6] it was 93.6%. Also, the growth in experiment [7] is 94%; in experiment [8], 105%; in experiment [9], 108%; in [10] it was 122%; in experiment [11], 96.2%; in [12], 102%. In addition, the growth in [13] was 96.8%; in experiment [14], 108%; in experiment [15], 92.6%; in [16] it was 112%; in [17], 88.6%; in [18] it was 106%.

As to `COC(=O)c1[nH]c(=O)c(C#N)c(C(=O)OC)c1C(=O)c1ccccc1`, the growth in experiment [1] was 98.1%; in [2], 113%; in [3], 85.6%; in [4], 96.8%; in [5], 103%; in [6], 100%. Also, the growth in experiment [7] is 88.6%; in experiment [8], 89.9%; in [9], 101%; in experiment [10], 114%; in [11] it was 91.4%; in [12], 95%. For the same molecule, the growth in experiment [13] was 143%; in experiment [14], 98.1%; in experiment [15] it was 90%; in [16], 113%; in experiment [17], 105%; in [18], 104%.

As for `O=C1NC(=O)C2C(=O)NC(=O)C1C21CCc2ccccc21` (centres undefined), the growth was 105% in experiment [1]; 123% in experiment [2]; 124% in experiment [3]; 106% in experiment [4]; 90.1% in experiment [5]; 96.3% in experiment [6]. Also, the growth is 83.6% in experiment [7]; 102% in experiment [8]; 113% in experiment [9]; 118% in experiment [10]; 90.1% in experiment [11]; 100% in experiment [12]. Moreover, the growth in experiment [13] is 145%; in [14], 95.6%; in experiment [15], 77.7%; in experiment [16], 137%; in [17], 78.6%; in experiment [18], 111%.

Consider `CN(C)CCC(=O)c1ccc(O)cc1`, for which the growth in experiment [1] was 104%; in [2], 105%; in [3], 93.7%; in [4], 100%; in experiment [5], 106%; in experiment [6], 99.9%. Further, the growth was 97.2% in [8]; 110% in [9]; 107% in experiment [10]; 107% in experiment [11]; 87.2% in experiment [19]; 106% in experiment [13]. In addition, the growth in experiment [14] is 114%; in [15], 97.1%; in experiment [16] it was 99.4%; in [17], 109%; in experiment [18], 113%.

`CN(C)CCN(C)CC(C)(C)C(=O)/C=C/c1ccc(Cl)cc1`: the growth in [1] is -66.4% (active); in experiment [2], -16.7% (active); in experiment [3], 12.2%; in [4], -1.73% (active); in experiment [5] it was -4.75% (active); in [6], -24.9% (active). The growth was -46.4% (active) in [7]; -96.4% (active) in experiment [8]; -11.2% (active) in experiment [9]; -25.6% (active) in experiment [10]; -19.1% (active) in experiment [11]; 2.97% (active) in experiment [12]. In addition, the growth in experiment [13] is 0.991% (active); in [14], -27.3% (active); in experiment [15], 8.74% (active); in experiment [16], 10.4%; in [17] it was -9.31% (active); in experiment [18], -14.7% (active).

The values above are taken from PubChem BioAssay (NCI).
